{"source": "PubChem BioAssay AID1878", "about": "(Sanford-Burnham Center for Chemical Genomics, 2009)", "note": "The whole screen tested about 1,000 compounds, of which about 200 (20%) were called active. Only a sample is shown. Measured potencies and affinities stand elsewhere. Values without a mark were called inactive. No stated cut-off is given here; in the data, active means inhibition above about 55%; inactive means the rest."}
{"biological_target": "Dual specificity protein phosphatase 3 (Homo sapiens) (UniProt P51452)", "sequence (P51452 whole entry, looked up)": "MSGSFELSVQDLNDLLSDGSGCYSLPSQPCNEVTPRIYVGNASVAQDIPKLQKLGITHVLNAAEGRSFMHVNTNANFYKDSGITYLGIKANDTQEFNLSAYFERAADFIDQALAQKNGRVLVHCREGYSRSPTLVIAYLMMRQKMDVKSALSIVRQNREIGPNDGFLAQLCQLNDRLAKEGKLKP", "test": "VHR1 phosphatase inhibitors, biochemical (AID 1878)", "details": "recombinant VHR phosphatase, fluorogenic substrate; at 13.3 µM; hits give high values"}
{"smiles": "COc1ccc(C(=O)OC2CC[C@@]3(C)C4CCC5[C@]6(O)CC(O)[C@@]7(O)C(CN8CC(C)CCC8[C@@]7(C)O)[C@]6(O)C[C@@]53O[C@]24O)cc1OC", "note": "(stereo not given in full)", "inhibition": "-10.1%"}
{"smiles": "CCOc1ccc(-n2c(SCC(=O)N3CCc4ccccc43)nnc2-c2c[nH]c3ccccc23)cc1", "inhibition": "83.6% (active)"}
{"smiles": "COc1cc(CN2CCC(n3nccc3NC(=O)C3CCOC3)CC2)ccc1F", "note": "(stereo not given)", "inhibition": "-5.3%"}
{"smiles": "Nc1nn2c(-c3ccccc3)cc(=O)[nH]c2c1N=Nc1ccc(Br)cc1", "inhibition": "81.7% (active)"}
{"smiles": "COc1ccccc1N1CCN(C2CCCN(Cc3cc(F)cc(F)c3)C2)CC1", "note": "(stereo not given)", "inhibition": "-2.1%"}
{"smiles": "O=c1[nH]c(NCCO)nnc1Cc1ccccc1", "inhibition": "-18.8%"}
{"smiles": "CCC1CCCCN1CCCNC(=O)c1ccc(CS(=O)(=O)c2ccccc2C)o1", "note": "(stereo not given)", "inhibition": "-7.8%"}
{"smiles": "COc1cccc(/C=N/Nc2ncnc3c2[nH]c2ccc(C)cc23)c1OC", "inhibition": "97.6% (active)"}
{"smiles": "O=c1[nH]c(=O)c2nc3c4ccccc4c4ccccc4c3nc2[nH]1", "inhibition": "80.4% (active)"}
{"smiles": "CCOc1ccc(C(=O)N2CCN(CCc3ccccc3)CC2)cc1OCC", "inhibition": "1.8%"}
{"smiles": "CCC(C(=O)NCCCN1CCN(C)CC1)n1nc(C)n2c(cc3occc32)c1=O", "note": "(stereo not given)", "inhibition": "-10.7%"}
{"smiles": "COc1ccc(C2=NN(C(=O)CCCC(=O)O)C(c3cn(-c4ccccc4)nc3-c3ccccc3)C2)cc1", "note": "(stereo not given)", "inhibition": "91.6% (active)"}
{"smiles": "Cc1ccc(-n2nc3c(=O)n(CCCC(=O)NC4CCC(C)CC4)nc(C)c3c2C)cc1", "note": "(stereo not given)", "inhibition": "23.9%"}
{"smiles": "COc1cc(OC)c(NC2=CC(=O)C(=O)c3ccccc32)cc1Cl", "inhibition": "6.7%"}
{"smiles": "CC1(c2ccc3ccccc3c2)NC(=O)NC1=O", "note": "(stereo not given)", "inhibition": "-8.8%"}
{"smiles": "O=C(CC12CC3CC(CC(C3)C1)C2)NCc1ccc(F)cc1", "inhibition": "-9.3%"}
{"smiles": "CCN1C(=O)N(c2ccc(C(C)=O)cc2)S(=O)(=O)c2ccccc21", "inhibition": "-4.4%"}
{"smiles": "O=C(Nc1ccc(-n2nncc2-c2ccco2)cc1)c1cc2ccccc2oc1=O", "inhibition": "96.1% (active)"}
{"smiles": "CCOc1cc(/C=C(/C#N)C(=O)Nc2ccc(OC)cc2)ccc1OCc1ccc(C(=O)O)cc1", "inhibition": "90.9% (active)"}
{"smiles": "C/C(=N\\NC(=O)c1c(C)nc2ccccn12)c1ccccc1F", "inhibition": "-12.4%"}
{"smiles": "CN(C(=O)c1ccc(COc2ccccc2Cl)o1)c1ccccc1", "inhibition": "15%"}
{"smiles": "CC(C)OCCCNC(=S)Nc1ccc(S(N)(=O)=O)cc1", "inhibition": "54.9% (active)"}
{"smiles": "CC1CCN(CCCNC(=O)C2CCN(S(=O)(=O)N3CCC4(CC3)OCCO4)CC2)CC1", "inhibition": "1.6%"}
{"smiles": "CC1CCCCN1CCCNC(=O)C1CCN(c2nnc(-n3cccc3)s2)CC1", "note": "(stereo not given)", "inhibition": "-30.3%"}
{"smiles": "CN(C)CCN(CC1CCCN(Cc2ccccc2F)C1)C(=O)Cc1ccccc1F", "note": "(stereo not given)", "inhibition": "-15.2%"}
{"smiles": "CCCOc1ccc(Cn2c(=O)oc3ccc(C)cc32)cc1", "inhibition": "7.7%"}
{"smiles": "CCOc1cc(/C=C(\\C#N)C(=O)Nc2ccccc2C(=O)O)ccc1OC(=O)c1ccc(C)cc1", "inhibition": "87.8% (active)"}
{"smiles": "COC(=O)CCCC(=O)N1CCC(n2nccc2NC(=O)CCOc2ccccc2)CC1", "inhibition": "7.4%"}
{"smiles": "CN(CCCNC(=O)CCc1cn(C)c2ccccc12)C1CCCCC1", "inhibition": "-3.3%"}
{"smiles": "c1ccc(-c2ccnc3nc(N4CCN(c5ccccc5)CC4)nn23)cc1", "inhibition": "19%"}
{"smiles": "CSc1ncc(C(=O)Nc2ccccc2Cl)c(C)n1", "inhibition": "-1.1%"}
{"smiles": "COc1ccc2c(c1)cc1c(=O)n(CC(=O)NC(C)CCc3ccccc3)nc(C)n12", "note": "(stereo not given)", "inhibition": "-4%"}
{"smiles": "COC(=O)C1=CN(Cc2ccc(OC)cc2)C=C(C(=O)OC)C1c1ccc(O)c(OC)c1", "inhibition": "8.4%"}
{"smiles": "Cc1ccc(-n2cccn2)c([C@@H]2C[C@H]3CN(C)C(=O)[C@]34CCCN24)c1", "inhibition": "-6.3%"}
{"smiles": "CCOc1ccccc1NC(=O)Nc1cc(C(=O)O)ccc1C", "inhibition": "-10.9%"}
{"smiles": "CCOc1ccc(C(=O)N2CCC3(CC2)NCCc2[nH]cnc23)cc1OCC", "inhibition": "-1.8%"}
{"smiles": "COc1ccc(Nc2ccc([N+](=O)[O-])cn2)cc1", "inhibition": "-0.2%"}
{"smiles": "COc1ccc2c(c1)c(=O)oc1c(C)c(OCc3cc(C(=O)O)oc3C)ccc12", "inhibition": "40.3%"}
{"smiles": "O=C(c1cc(C2CC2)on1)N1CCCC(N2CCN(c3ccc(F)cc3)CC2)C1", "note": "(stereo not given)", "inhibition": "0.4%"}
{"smiles": "CC1(C(=O)O)CCC(C(=O)NC2CCCCCC2)C1(C)C", "note": "(stereo not given)", "inhibition": "-1.3%"}
{"smiles": "Nc1ncc(Br)cc1S(=O)(=O)NCCC(=O)NCc1ccc(F)cc1", "inhibition": "4.1%"}
{"smiles": "Cc1ccc(S(=O)(=O)NC2CCCCCC2)cc1C(N)=O", "inhibition": "-4.2%"}
{"smiles": "CN(C)c1nc(-c2ccccc2)c2cc(Cl)ccc2n1", "inhibition": "9%"}
{"smiles": "Cc1ccc2nc(-c3ccncc3)cc(C(=O)Nc3ccc(OC(F)F)cc3)c2c1", "inhibition": "69.1% (active)"}
{"smiles": "O=[N+]([O-])c1ccc(Oc2cccc3cccnc23)c(Cl)c1", "inhibition": "-14.5%"}
{"smiles": "O=C(NCc1ccccc1Cl)C1CCC(CNc2nc(=S)[nH]c3ccccc23)CC1", "note": "(stereo not given)", "inhibition": "-7%"}
{"smiles": "O=C(NCCN1CCCCC1)Nc1ccccc1F", "inhibition": "18.4%"}
{"smiles": "Cc1nc([N+](=O)[O-])cn1Cc1cccc2ccccc12", "inhibition": "-13.3%"}
{"smiles": "O=C(NC(=O)c1ccccc1)Nc1ccccc1", "inhibition": "2.5%"}
{"smiles": "Cc1ccc(OCCCCN2CCCCC2)c(C)c1", "inhibition": "5.4%"}
{"smiles": "CSc1sccc1/C=C(/C#N)C(=O)c1ccco1", "inhibition": "28.9%"}
{"smiles": "Cc1nn(CC(=O)NCCCN2CC(C)CC(C)C2)c(=O)c2cccn12", "note": "(stereo not given)", "inhibition": "-10.3%"}
{"smiles": "CSc1ccc(NC(=O)N2CCN(c3nc4ccccc4s3)CC2)cc1", "inhibition": "5%"}
{"smiles": "O=C(CNCCc1ccccc1)Nc1ccc(C(=O)N2CCCCC2)cc1", "inhibition": "3.1%"}
{"smiles": "COC(=O)c1ccnc(/C=N/O)c1", "inhibition": "9.3%"}
{"smiles": "COc1cc(/C=N/n2c(C)nc3ccccc3c2=O)ccc1O", "inhibition": "16.3%"}
{"smiles": "Cc1ccc(NC(=O)CN2C(=O)S/C(=C/c3ccc(-c4cccc(C(=O)O)c4)o3)C2=O)cc1", "inhibition": "93.9% (active)"}
{"smiles": "COc1ccc(CC(=O)N/N=C(\\C)CC(=O)Nc2ccc(N(C)C)cc2)cc1", "inhibition": "-12.6%"}
{"smiles": "O=C(CCC(=O)c1ccc(F)cc1)NCc1ccccc1C(F)(F)F", "inhibition": "2.4%"}
{"smiles": "Nc1ccc(C(=O)N(CCO)CCO)cc1", "inhibition": "4.4%"}
{"smiles": "CCOc1ccc(C(=O)Nc2cc3c(cc2N2CCCC2)n(CC)c(=O)n3CC)cc1OCC", "inhibition": "-0.2%"}
{"smiles": "COCCN(C(=O)CCC(=O)Nc1nccs1)C(C(=O)NCCC(C)C)c1ccc(OC)cc1", "note": "(stereo not given)", "inhibition": "-22%"}
{"smiles": "CCCC(CCC)C(=O)NC1CCN(Cc2ccccc2)CC1", "inhibition": "-4.1%"}
{"smiles": "CC(Cc1ccccc1)N1C(=O)c2ccccc2C1=O", "note": "(stereo not given)", "inhibition": "-2.4%"}
{"smiles": "O=C(O)CCCCC1CCSS1", "note": "(stereo not given)", "inhibition": "97.7% (active)"}
{"smiles": "CC(C)c1ccc(NS(=O)(=O)c2cccc3cccnc23)cc1", "inhibition": "-1%"}
{"smiles": "CCOc1ccc(C(=O)OCC(=O)NCc2ccco2)cc1OCC", "inhibition": "3.1%"}
{"smiles": "COc1ccc(NC(=O)c2cc3ccc4c5ccccc5[nH]c4c3cc2O)cc1", "inhibition": "19.8%"}
{"smiles": "COc1ccccc1NC(=O)C1CCCN(S(=O)(=O)c2ccc3c(c2)CC(C)N3C(C)=O)C1", "note": "(stereo not given)", "inhibition": "17.3%"}
{"smiles": "COC(=O)c1ccc(COc2ccc(C(C)(C)C)cc2)o1", "inhibition": "29.7%"}
{"smiles": "CCN1CCN(C(=O)c2cc3ccc(OC)cc3[nH]2)CC1", "inhibition": "10.9%"}
{"smiles": "COc1ccnc2c1c(=O)n(Cc1ccc(Cl)cc1)c(=O)n2C", "inhibition": "0.3%"}
{"smiles": "Cc1ccc(C(=O)Nc2ccccc2N2CCCC2)cc1", "inhibition": "21%"}
{"smiles": "Cc1ccc(NC(=O)C(=O)NCc2ccc(/C=N/NC(=O)c3c(C)nc4ccccn34)o2)cc1", "inhibition": "18.4%"}
{"smiles": "Cc1nn(CC(=O)NCCCN2CCCCC2)c(=O)c2cc(-c3ccccc3)nn12", "inhibition": "22.8%"}
{"smiles": "Cn1c2ccccc2c(=O)c2c(=O)n(C3CCCCCC3)c(C3CCCCC3)nc21", "inhibition": "95.7% (active)"}
{"smiles": "Cc1ccc(C(=O)O)cc1-c1ccc(/C=C2\\SC(=O)N(CC(=O)Nc3ccccc3)C2=O)o1", "inhibition": "45.6%"}
{"smiles": "COc1cc(NC(=O)CN2CCN(c3ccccn3)CC2)cc(OC)c1OC", "inhibition": "6%"}
{"smiles": "COc1ccc(NC(=O)CN(CC(=O)Nc2ccc(OC)cc2)C(C)(C)CO)cc1", "inhibition": "10.8%"}
{"smiles": "CN(C(=O)COC(=O)c1cc(F)c(F)cc1Cl)c1ccccc1", "inhibition": "-7.5%"}
{"smiles": "O=C1CCCN1CCCNC(=S)Nc1ccc(F)c(Cl)c1", "inhibition": "58.6% (active)"}
{"smiles": "COc1ccc(-c2nnc(Nc3nc4c(OC)cccc4s3)o2)cc1", "inhibition": "95.5% (active)"}
{"smiles": "COc1ccc(CCNC(=O)CCNC(=O)N2CC(=O)Nc3ccccc32)cc1", "inhibition": "13.9%"}
{"smiles": "N=C1/C(=C\\c2ccc(-c3cccc(C(=O)O)c3)o2)C(=O)N=C2SC=C(c3ccccc3)N12", "inhibition": "88.1% (active)"}
{"smiles": "CCN1CCN(CCCNC(=O)CS(=O)(=O)Cc2nc(-c3ccccc3C)oc2C)CC1", "inhibition": "-9.5%"}
{"smiles": "Cc1cc(Cl)c2oc(C(=O)NC(C)c3ccncn3)c(C)c2c1", "note": "(stereo not given)", "inhibition": "-5.8%"}
{"smiles": "CC(=O)N/C(=N\\c1nc(C)cc(C)n1)Nc1ccc(Cl)cc1Cl", "inhibition": "-6.7%"}
{"smiles": "Cc1ccccc1OCCCN1CCOCC1", "inhibition": "2%"}
{"smiles": "Oc1cc(Br)ccc1C=Nc1ccc(N2CCCCC2)cc1", "inhibition": "-10%"}
{"smiles": "O=C(CCNS(=O)(=O)c1ccccc1)N1CCCCCC1", "inhibition": "7.7%"}
